The list is not random: actives were taken first. Their share in the collection is about 7.3%.
Rab9 prom act: Rab9 promoter activation; Huh7 Rab9 promoter-luciferase reporter, luminescence, 24 h; Potency, µM (highest dose often 9.22 µM), without a hit: at the highest dose activation, negative = inhibition, actives largely listed as activators; hit rate 2.8% among 320,000; AID 485297; also: % of control where 0% means no effect; nearly all actives have a fitted effect of over 60% in size
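Huh7 cells stably carrying Rab9 promoter–luciferase reporter, plated 1500 cells/well, compound added after 2 h and incubated 24 h at 37 °C; luciferase luminescence then read after 10 min with detection reagent.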
KinaseGlo FLuc: blocks Kinase-Glo luciferase, a counter-screen artifact; Q27757; Kinase-Glo luciferase, ATP luminescence, 8 min; Potency, µM (highest dose often 38.3 µM), for inactives: at the top dose activity change, negative = inhibition, actives largely listed as inhibitors; hit rate 0.28% among 200,000; AID 1379; also: % is scaled to controls: 0 for no effect and ±100 for the full control effect; nearly all actives have a fitted effect of over 60% in size
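Compounds were added to a substrate mix at pH 7.2 (50 mM imidazole, 10 uM ATP, within the enzyme's linear range), followed by Kinase-Glo detection reagent; luminescence was measured after 8 minutes at ambient temperature.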
FLuc counter: inhibits or activates purified firefly luciferase, miR-21 counter-screen; P08659; purified FLuc, Km substrates, luminescence inhibition; hit rate 6.9% among 360,000; Potency, µM (top dose mostly 57.5 µM), for inactives: at the highest dose activity change, negative = inhibition, hits mostly inhibitors; AID 588342;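 also: plate controls were vehicle for no effect and reference inhibitor for full effect; nearly all actives have a fitted effect of over 55% in size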
Target sequence (P08659 whole entry, looked up): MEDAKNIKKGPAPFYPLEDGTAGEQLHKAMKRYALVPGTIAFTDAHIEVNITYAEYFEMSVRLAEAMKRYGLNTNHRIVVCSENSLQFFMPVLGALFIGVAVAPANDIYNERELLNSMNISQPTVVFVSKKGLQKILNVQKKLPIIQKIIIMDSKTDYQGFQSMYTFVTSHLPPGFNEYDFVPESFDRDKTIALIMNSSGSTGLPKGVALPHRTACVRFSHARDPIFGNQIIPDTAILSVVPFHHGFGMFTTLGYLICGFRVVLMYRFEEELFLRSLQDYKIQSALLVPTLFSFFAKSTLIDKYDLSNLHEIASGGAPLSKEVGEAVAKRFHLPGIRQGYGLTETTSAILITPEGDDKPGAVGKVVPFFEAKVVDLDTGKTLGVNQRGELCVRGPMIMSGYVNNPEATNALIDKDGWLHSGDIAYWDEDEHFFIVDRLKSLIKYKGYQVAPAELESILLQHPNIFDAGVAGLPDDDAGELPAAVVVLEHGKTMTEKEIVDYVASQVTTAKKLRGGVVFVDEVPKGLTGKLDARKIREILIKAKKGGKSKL
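Purified P. pyralis luciferase (10nM final) with 10uM D-luciferin and 10uM ATP (Km levels) in 50mM Tris acetate pH 7.5, 10mM Mg acetate, 0.01% Tween-20, 0.05% BSA; qHTS 6-point titration, ~60 µM downward; luminescence read.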
SMN2 splice enh: increases expression of the SMN2 splice variant; Potency, µM (doses to about 46.1 µM), for the others: at the highest dose activity change, positive = activation, hits mostly activators; HEK293 SMN2-luciferase splicing reporter, luminescence, 30-36 h; hit rate 2.8% among 210,000; also: % of control where 0% means no effect; nearly all actives have a fitted effect of over 55% in size
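qHTS luciferase splicing reporter: luminescence rises when SMN2 exon 7 is included in transfected HEK293 cells. Compound exposure lasted 30-36 h at 37C, with 4.5 mM final sodium butyrate as control, followed by a ONE-Glo read.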
NPC1 prom act: activators of NPC1 promoter; Huh7 NPC1 promoter luciferase reporter, 24 h; Potency, µM (highest dose often 9.22 µM), for the others: at the top dose activation, usual class: activators; hit rate 2.4% among 320,000; also: % of control where 0% means no effect; nearly all actives have a fitted effect of over 60% in size
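In 1536-well qHTS, Huh7 cells harboring an NPC1 promoter–luciferase construct received compound for 24 h; activation was quantified by luminescence following luciferase reagent addition.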
ELG1 genotoxic: genotoxicity induction in ELG1-luciferase HEK293T cells. Potency, µM (series often up to 46 µM), for the others: top-dose activity change, positive = activation, most hits filed as activators. AID 504466. hit rate 1.3% among 330,000. HEK293T ELG1-luciferase reporter, luminescence, 16 h; also: % of control where 0% means no effect; nearly all actives have a fitted effect of over 60% in size
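Reporter readout depends on ELG1 protein level, which increases with genetic stress. After 16 hr compound exposure at 37 °C, luciferase activity was quantified using ONE-Glo.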
The depositor's hits bear a star; ? = inconclusive; · = no result given; [ ] = another dose, or the depositor's remark. Calls follow the shape of the dose curve; as a rule, active = well fitted curve in the direction sought with a large enough effect; inconclusive = small, poorly fitted or top-dose-only effect, or another doubt; inactive = no such curve, though single readings can be large; an effect the other way counts as inactive or inconclusive. Potency is read from the fitted curve at half-maximal effect.

SMILES	Rab9 prom act	KinaseGlo FLuc	FLuc counter	SMN2 splice enh	NPC1 prom act	ELG1 genotoxic
COc1ccc(NC(=O)c2cccnc2)c([N+](=O)[O-])c1	-27.3%	0.4%	-6.4%	10.3%	-34.6%	-0.2%
COC(=O)c1ccc(-c2ccc(/C=N/NC(=O)Cc3nnc(N)s3)o2)cc1	?	·	?	·	4.47µM*	8.2%
O=C(Cc1ccccc1)Nc1ccc2oc(-c3ccncc3)nc2c1	18.1%	-2.9%	-8.2%	12.7%	8.1%	1.5%
Cc1nc(Cl)sc1C(=O)Nc1ccccc1	-0.5%	-1.7%	-16.5%	-13.0%	-2.4%	0.0%
CCN(CC)C(=O)c1c(NC(=O)c2cccc(C)c2)sc2c1CCC(C)C2 (stereo unspecified)	·	·	16.9µM*	-3.8%	·	·
CCC1=C(OC(=O)N(CC)CC)N2C(=O)OC(=NCCc3c[nH]c4ccccc34)[C@]2(C)[C@H]2C1=CC[C@H]1C(=O)N(C)C(=O)[C@H]12	-3.9%	-2.2%	0.2%	-0.7%	3.8%	0.3%
O=C(Cc1ccccc1)NC(=S)Nc1ccc2oc(-c3ccccc3)nc2c1	?	0.3%	?	11.2µM*	?	?
O=C(Nc1cccc2ccccc12)C(=O)C1C(=O)Nc2ccccc21 (stereo unspecified)	-4.1%	·	?	·	?	-3.7%
Cc1cc(N2CCOCC2)ccc1/C=C1\SC(=O)N(C(C)C)C1=O	1.41µM*	-7.4%	3.79µM*	20.4%	1.41µM*	?
CSc1ccc(C(=O)N2CCc3ccc(NC(=O)c4ccccn4)cc3C2)cc1	?	·	19µM*	·	?	-34.1%
Oc1ccccc1C(Nc1nccs1)c1ccc2cccnc2c1O (stereo unspecified)	-40.6%	·	0.5%	·	-31.5%	7.1%
COc1ccccc1NC(=O)c1nc(SCc2ccc(F)cc2)ncc1Cl	·	·	4.6%	-5.2%	·	·
O=c1c2ccccc2oc2cc(OCc3cccc(F)c3)cc(O)c12	4.7%	·	-0.7%	·	1.5%	-2.3%
Cc1nc2cc(NC(=O)NCc3ccc4c(c3)OCO4)ccc2o1	-2.3%	3.5%	-2.2%	-1.8%	-2.9%	1.5%
Cn1ncc2c(N3CCN(c4cccc(Cl)c4)CC3)ncnc21	·	·	-8.0%	·	·	·
COc1ccc2oc(=O)c(C(=O)N3CCN(c4ccc(F)cc4)CC3)cc2c1	-1.0%	-0.7%	-0.7%	-20.7%	0.2%	-1.3%
Cc1ccc(-c2cc(C(=O)Nc3c(C)n(C)n(-c4ccccc4)c3=O)c3ccccc3n2)cc1	·	·	·	·	·	-5.6%
O=C(Nc1cccnc1)Nc1ccc(Cl)cc1Cl	3.1%	1.1%	?	14.4%	-2.9%	0.1%
O=C(CSc1nnc(Nc2ccccc2F)s1)Nc1cccc(S(=O)(=O)N2CCCCC2)c1	4.4%	-4.7%	13.5µM*	5.6%	0.7%	1.9%
O=C1CC(c2ccc3c(c2)OCCO3)Oc2ccccc21 (stereo unspecified)	2.82µM*	·	21.3µM*	·	3.16µM*	?
CC1CCN(C(=O)CN2C(=O)c3ccccc3S2(=O)=O)CC1	2.51µM*	0.5%	-10.1%	-5.0%	3.55µM*	?
COCCn1c(C)cc(/C=C2/SC(=O)N(C(C)C(=O)OC)C2=O)c1C (stereo unspecified)	1.58µM*	·	2.39µM*	·	1.41µM*	8.2µM*
FC(F)(F)c1nnc(-c2ccccc2)nc1N1CCOCC1	-2.2%	-0.5%	-0.9%	0.2%	-1.1%	-4.2%
C[C@@H](CO)NC(=O)c1ccc2c3n(nc2c1)-c1ccc(Cl)cc1CO3	2.82µM*	·	3.01µM*	·	1.41µM*	7.3µM*
Cc1ccc(C(=O)NCc2ccccn2)c(Cl)c1	?	-7.1%	?	-0.1%	22.9%	16.6%
SMILES	Rab9 prom act	KinaseGlo FLuc	FLuc counter	SMN2 splice enh	NPC1 prom act	ELG1 genotoxic
COc1cccc(C(=O)N2CCC(N3CCN(Cc4ccc(F)cc4)C(=O)C3=O)CC2)c1	·	·	0.7%	·	·	·
O/N=C1/CCSc2ccccc21	-1.6%	-8.2%	0.1%	-9.4%	-4.0%	-1.1%
Cc1c(CCC(=O)NCCCC(=O)O)c(=O)oc2cc3oc4c(c3cc12)CCCC4	2.4%	·	19µM*	·	0.3%	5.6%
CC(=O)Nc1ccc(SCC(=O)c2cc(C)n(CC(F)(F)F)c2C)cc1	2.82µM*	-3.3%	-17.5%	-4.6%	3.16µM*	?
Fc1ccc(C2=CC(c3ccco3)n3ncnc3N2)cc1 (stereo unspecified)	1.9%	2.7%	1.7%	8.4%	-5.7%	1.4%
N#C/C(=C\c1ccc(N2CCOCC2)o1)C(=O)Nc1ccc(O)cc1	25.2%	-0.4%	5.36µM*	15.8µM*	21.8%	?
Cc1ccnc(N/N=C/c2ccco2)n1	26.0%	-5.1%	16.9µM*	?	?	?
Cc1ccccc1OCC(=O)Nc1ccc2c(c1)OCCO2	2.82µM*	·	9.53µM*	·	3.55µM*	?
COc1ccc(S(=O)(=O)N2CCCC(C(=O)Nc3ccc(OC)c(OC)c3)C2)cc1 (stereo unspecified)	0.2%	-0.8%	-0.4%	-20.9%	-5.2%	-10.4%
Cc1ccc(-c2cc(C(=O)N3CCN(C(=O)c4ccco4)CC3)no2)cc1	-3.8%	-4.1%	?	-14.5%	14.9%	9.9%
O=C(c1cc(=O)c2cc(Cl)ccc2o1)N(Cc1ccccc1)C1CCS(=O)(=O)C1 (stereo unspecified)	·	·	-2.7%	-8.6%	·	·
Cc1c(CCC(=O)NCCCCCC(=O)O)c(=O)oc2c(C)c3oc4c(c3cc12)CCCC4	-2.7%	·	?	·	0.6%	3.8%
Cc1ccc(SCCNC(=O)/C=C/c2ccc([N+](=O)[O-])cc2)cc1	-3.6%	-3.5%	-17.7%	-5.4%	0.2%	-1.4%
Cc1cccc(-n2ncc3c(N4CCN(c5ccccc5)CC4)ncnc32)c1	·	·	-2.2%	·	·	·
COCCCNc1nnc(Cc2ccc(Cl)cc2)c(=O)[nH]1	-23.8%	·	0.6%	·	-15.5%	16.2%
CCN(CC)C(=O)Oc1ccc2c(=O)c(-c3ccc(OC)cc3)c(C)oc2c1	-1.0%	-6.5%	?	-46.6%	-4.4%	-10.1%
Cc1ccn2cc(CSc3ccccc3)nc2c1	1.41µM*	-8.5%	4.78µM*	12.6µM*	1.26µM*	3.66µM*
COc1ccc(N2CCN(C(=O)CN3c4cccc5cccc(c45)S3(=O)=O)CC2)cc1	·	·	·	·	·	-10.1%
Oc1ccc(-c2csc(-c3ccccc3)n2)cc1O	-1.4%	5.1%	15.1µM*	?	18.0%	?
Cc1cc(NS(=O)(=O)c2ccc3c(c2)OCCO3)no1	-0.3%	·	2.7%	·	-3.6%	-3.1%
COc1ccc(NC(=S)N2CCCCC2c2cccnc2)cc1 (stereo unspecified)	-3.4%	·	16.9µM*	·	0.7%	0.0%
COc1cc(-c2nc(-c3cccc(C)c3)no2)cc(OC)c1OC	5.2%	0.2%	?	28.8%	7.9%	0.7%
CCCc1cc(=O)oc2cc(C)c3c(-c4cccc(OC)c4)coc3c12	·	·	2.3%	8.1%	·	·
Cc1cccc(N2CCC(N=CN(C)C)=N2)c1	?	-4.9%	?	14.2%	18.2%	10.1%
CCOc1ccccc1NC(=O)Nc1ccc2nc(N3CCN(C)CC3)cc(C)c2c1	·	·	5.36µM*	·	·	·
CCOC(=O)c1cc(CC)sc1NC(=O)c1ccc2c(c1)OCCO2	0.7%	4.8%	0.2%[2.3 µM]	13.4%	0.1%	3.0%

Assay outcomes as filed in PubChem BioAssay.
